NPR1 activator: GC-A (human) enzyme activation. HEK293 GC-A cells, cGMP TR-FRET, EC30 ANP; 0% at EC30 ANP, 100% saturating ANP. activation, % at 10 µM. 370,000 tested, 0.14% active. AID 1671463; in the data active = activation above about 40%
ADAM17 inh: inhibits human ADAM17; inhibition, % at 6.95 µM; recombinant ADAM17, EDANS/DABCYL FRET peptide cleavage; 370,000 tested, 0.83% active; P78536;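 active = inhibition above the mean of compounds lying between control limits plus 3 SD, set per campaign, cut at about 8.5% in these data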;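 note: 0% = DMSO-only wells as the low control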
Target sequence (P78536 215-824 limits assumed): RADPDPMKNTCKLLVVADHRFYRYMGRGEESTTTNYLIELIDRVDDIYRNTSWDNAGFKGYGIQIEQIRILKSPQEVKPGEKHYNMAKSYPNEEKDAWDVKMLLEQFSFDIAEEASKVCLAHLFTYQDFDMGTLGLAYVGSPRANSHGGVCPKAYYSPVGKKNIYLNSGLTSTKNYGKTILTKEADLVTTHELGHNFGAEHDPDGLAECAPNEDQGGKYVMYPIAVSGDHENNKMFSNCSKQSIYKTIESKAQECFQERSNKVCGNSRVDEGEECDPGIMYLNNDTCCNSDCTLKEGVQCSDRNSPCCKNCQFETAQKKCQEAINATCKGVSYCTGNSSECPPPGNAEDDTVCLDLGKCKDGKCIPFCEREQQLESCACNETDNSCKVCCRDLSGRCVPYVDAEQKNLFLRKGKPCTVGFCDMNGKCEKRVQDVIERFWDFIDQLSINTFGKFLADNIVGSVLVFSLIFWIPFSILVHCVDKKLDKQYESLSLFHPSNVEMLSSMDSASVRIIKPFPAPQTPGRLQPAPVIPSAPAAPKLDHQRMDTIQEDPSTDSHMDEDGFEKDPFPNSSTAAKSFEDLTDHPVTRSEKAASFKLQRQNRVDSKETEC
ADAM10 inh: inhibits human ADAM10; 370,000 tested, 0.62% active; O14672; inhibition, % at 7 µM; recombinant ADAM10, EDANS/DABCYL FRET peptide cleavage, 3 h; AID 720582;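 active = inhibition above a per-campaign cutoff equal to the mean of compounds falling between control-based bounds plus 3 SD, cut at about 20% in these data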;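 note: 0% = DMSO wells while the 100% control is not disclosed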
GC-B act: GC-B (human) receptor activation | P20594 | HEK293-GC-B cells, CNP EC30, cGMP TR-FRET; 0% at EC30 CNP, 100% saturating CNP | activation, % at 10 µM | 370,000 tested, 0.11% active | AID 1920062;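 active = activation at 10 µM reaching about 35% in either raw or pattern-adjusted values, limit read from the data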
ADAM10 confirm: human ADAM10 inhibition, confirmation. ADAM10 QFRET peptide cleavage, EDANS fluorescence. shares compounds with ADAM10 inh. inhibition, % at 6.95 µM. 2,100 tested, 1% active;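 active = inhibition above about 20% chosen separately for each screening run, limit read from the data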;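 note: 0% = DMSO wells and 100% = marimastat wells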
ADAM17 counter: counter-screen for ADAM10 exosite inhibitors: inhibitors of human ADAM17; shares compounds with ADAM10 inh; ADAM17 QFRET peptide cleavage, EDANS fluorescence; inhibition, % at 6.95 µM; 2,100 tested, 0.5% active;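 active = mean triplicate inhibition above the solvent-only control wells' mean plus 3 SD, cut at about 12% in these data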;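 note: 0% = DMSO wells and 100% = marimastat wells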
Starred values were filed as active, the others as inactive; i = inactive; x = no result shown. Compounds with a hit are over-represented: about 1.3% of the library has one in this group of screens.

SMILES	NPR1 activator	ADAM17 inh	ADAM10 inh	GC-B act	ADAM10 confirm	ADAM17 counter
COc1ccc(-c2nc(NC(=O)CSc3nnc4ccccn34)ns2)cc1	0.8	-25.1	-54.8	45.1*	x	x
OCC1(Cc2ccccc2F)CCCN(CCc2ccccc2)C1 (centres undefined)	1.4	3.7	23.0*	-3.1	1.2	1.6
CN(C)S(=O)(=O)c1cccc(C(=O)N/N=C\c2cccc(C#N)c2)c1	-2.9	-2.1	-6.2	1.3	x	x
Cc1ccc(S(=O)(=O)Nc2ccccc2-c2ccccc2NS(=O)(=O)c2ccc(C)cc2)cc1	-4.4	5.5	21.4*	5.6	0.1	0.2
Cc1cc(NC(=O)C(C)Sc2nc(-c3cccs3)nc3ccccc23)no1 (centres undefined)	-1.3	-8.0	-38.0	-0.6	x	x
Cc1occc(=O)c1OCc1ccc(Cl)cc1Cl	0.4	-4.5	-9.5	-5.6	x	x
CCN(c1ccc(OC)cc1)S(=O)(=O)N1CCCC(C(=O)NC(C)c2ccccc2)C1 (centres undefined)	-0.9	-1.8	70.2*	2.7	3.6	0.7
Cc1cc(F)cc(-c2cc(C(=O)NCc3ccccc3)[nH]n2)c1	3.6	-1.8	-7.0	2.5	x	x
COC(=O)[C@]12C[C@H](CC(=O)NCCc3ccccc3OC)C(=O)N(Cc3cccc4ccccc34)C1=C[C@H](C1CCCC1)O[C@@H]2C	-3.4	6.6	25.4*	-4.5	10.1	3.4
NS(=O)(=O)c1ccc(NC(=O)COC(=O)c2cn(-c3ccccc3)nc2-c2ccc(F)cc2)cc1	-5.3	-2.2	3.4	-5.7	x	x
C[C@H]1COc2cc(Br)ccc2S(=O)(=O)N1Cc1cn(Cc2ccc(F)cc2)nn1	-4.8	4.9	-0.2	-1.9	x	x
Cc1ccc(NNC(=O)C(O)(c2cccc(C(F)(F)F)c2)c2cccc(C(F)(F)F)c2)cc1	1.3	6.7	25.6*	3.3	1.5	0.4
CCc1cccc(C)c1NC(=O)CCCSc1nc2ccccc2s1	2.1	5.3	11.6	7.9	x	x
COc1ccccc1Cn1nnc2c(=O)[nH]c(C3CCN(C(=O)c4ccccc4Cl)CC3)nc21	35.9	1.2	-9.4	48.3*	x	x
O=c1c2ccccc2c(-c2ccc(O)cc2)nn1-c1cccc(C(F)(F)F)c1	4.9	11.7*	21.1*	8.9	5.9	2.2
CCC1(c2ccccc2)NC(=O)N(CC(=O)NNC(=O)COc2ccc(Cl)cc2C)C1=O (centres undefined)	-0.2	-4.2	-7.2	5.0	x	x
COc1ccc(C2C(C(=O)Nc3cc(OC)c(OC)c(OC)c3)CCC(=O)N2c2ccc(OC)cc2)cc1 (centres undefined)	1.9	0.3	-4.8	1.8	x	x
COc1cc(S(=O)(=O)N2CCC(O)(c3cccc(C(F)(F)F)c3)CC2)ccc1-n1cnnn1	2.1	0.2	2.5	2.6	x	x
O=C(COC(=O)CNS(=O)(=O)c1c(Cl)cccc1Cl)Nc1ccccc1Sc1ccccc1	10.7	8.6	7.9	-2.4	x	x
CC(=O)Nc1ccc(S(=O)(=O)NCCSCc2ccc(Cl)cc2Cl)cc1	1.9	8.2	21.6*	-5.8	5.1	1.3
O=C(Nc1ccc(N2CCCC2)cc1)c1ccc(Br)cc1	3.0	-7.3	24.9*	0.2	1.1	0.5
O=C(CSc1nc2ccccc2nc1N1CCCCC1)NCc1ccc(Cl)cc1Cl	0.7	-3.0	1.9	-8.5	x	x
CCc1ccc(CN(C)C(=O)c2cc(COc3cc(C)c(Cl)c(C)c3)on2)nc1	0.2	5.2	18.6	-5.0	x	x
O=C(CSc1nnc(SCc2ccc(Cl)cc2)s1)N/N=C/c1c[nH]c2ccccc12	-6.4	1.9	1.7	-9.2	x	x
O=C(NCCc1nc2ccccc2[nH]1)/C(=C/c1ccc2c(c1)OCO2)NC(=O)c1ccc(Cl)cc1Cl	-6.5	2.7	22.0*	-1.1	32.2*	5.5
SMILES	NPR1 activator	ADAM17 inh	ADAM10 inh	GC-B act	ADAM10 confirm	ADAM17 counter
O=C(Nc1nnc([C@H]2C[C@H](O)[C@@H](CO)O2)s1)Nc1ccc(F)cc1F	-0.3	-2.7	-6.5	0.9	x	x
CC(CC(=O)Nc1ccc2c(c1)c(=O)n(C)n2-c1ccc2ccccc2c1)C(F)(F)F (centres undefined)	21.4	-175.6	-439.3	29.7	x	x
S=c1[nH]nc(COc2ccccc2)n1/N=C/C(Cl)=C/c1ccccc1	3.5	5.0	19.9*	-5.3	2.7	1.1
Cc1cc(C(=O)NCc2cccs2)ccc1[N+](=O)[O-]	-2.0	-1.8	5.7	-1.3	x	x
O=C(COC(=O)C1CC2CCCC(C1)C2=O)Nc1ccc(Cl)cn1 (centres undefined)	1.8	-6.4	-16.0	0.0	x	x
O=C(Nc1ccc(S(=O)(=O)Nc2nccs2)cc1)/C(=C/c1ccccc1Cl)NC(=O)c1ccccc1	-22.8	7.6	31.5*	-0.1	0.8	-0.3
COc1ccccc1C(NC(=O)C1CCN(CCOc2ccccc2)CC1)c1ccccn1 (centres undefined)	-2.5	2.8	-4.5	-4.9	x	x
CC(=O)c1ccc(NC(=S)NC(C)c2ccc(Cl)cc2Cl)cc1 (centres undefined)	2.1	8.0	23.9*	1.2	4.2	1.2
O=C(CSc1nc2ccccc2[nH]1)Nc1ccc2c(c1)CCC2	-2.7	-4.1	20.2*	-2.0	1.6	-0.1
CCCn1c(C)cc(/C=C(\C#N)C(=O)OCC(=O)N(CC)c2c(N)n(Cc3ccccc3)c(=O)[nH]c2=O)c1C	1.2	-2.1	-4.7	4.5	x	x
COc1ccc(S[C@]2(C(=O)N3CCN(C(C)=O)CC3)CC(=O)N(C(=O)Nc3ccc(C)c(Cl)c3)[C@@H]2c2ccc(OC)cc2)cc1	3.9	9.5*	19.8*	7.6	8.5	4.8
Fc1ccccc1NC(=S)NNc1ncc(C(F)(F)F)cc1Cl	0.5	5.1	20.7*	4.1	1.9	1.4
NNC(=O)C(=O)/C=C1\NC2(CCCC2)Cc2ccccc21	-1.7	2.0	6.1	1.0	x	x
O=C(NCc1cccs1)c1ccc([N+](=O)[O-])cc1	-1.5	5.8	23.7*	-0.8	-1.0	0.0
COc1ccc(S[C@]2(C(=O)N3CCN(c4ncccn4)CC3)CC(=O)N(C(=O)Nc3ccc(C)c(Cl)c3)[C@@H]2c2ccc(OC)cc2)cc1	3.4	-0.7	-0.4	2.2	x	x
C[C@H]1CCC[C@@]2(O[C@@H](CCO)C[C@H](O)[C@H]2O)O1	-1.1	-7.7	83.3*	1.6	0.5	0.0
Cc1ccc(C2=CC(=O)CC(C)(C)C2=O)cc1	3.0	-2.0	3.3	-1.1	x	x
O=C1C(=Cc2cn(-c3ccccc3)nc2-c2ccc(OCc3ccccc3F)cc2)SC(=S)N1CCS(=O)(=O)O	-15.2	3.3	26.3*	-6.0	7.4	-0.3
CCOC(=O)c1c(NC(=O)CSc2nnnn2C)sc(C)c1-c1ccc(C)cc1	-0.2	5.8	25.8*	-1.2	8.6	2.7

Assay outcomes (PubChem BioAssay)
